# Values without a mark were called inactive. The call rests on the fitted dose curve; in most records, active means well fitted curve in the direction sought with a large enough effect; inconclusive means small, poorly fitted or top-dose-only effect, or another doubt; inactive means no such curve, though single readings can be large; an effect the other way counts as inactive or inconclusive. Records with an inconclusive call do not appear.
# Target: Glucagon-like peptide 1 receptor (Homo sapiens) (UniProt P43220)
# Test: qHTS of GLP-1 Receptor Agonists: LOPAC Validation (AID 624148);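 further: higher luminescence signal means agonism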
# Details: GLP-1R agonist cell assay; series mostly up to 46.1 µM; activation: at the top concentration
# Procedure, shortened: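 HEK293 cells stably co-expressing GLP-1R and a cAMP-responsive luciferase reporter, plated 12 hours before compound, then incubated 4-6 hr at 37 deg C. Luminescence read 12 min after detection reagent.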
# Further: 0% is about no effect.
# Glucagon-like peptide 1 receptor (Homo sapiens), sequence (P43220 whole entry, looked up): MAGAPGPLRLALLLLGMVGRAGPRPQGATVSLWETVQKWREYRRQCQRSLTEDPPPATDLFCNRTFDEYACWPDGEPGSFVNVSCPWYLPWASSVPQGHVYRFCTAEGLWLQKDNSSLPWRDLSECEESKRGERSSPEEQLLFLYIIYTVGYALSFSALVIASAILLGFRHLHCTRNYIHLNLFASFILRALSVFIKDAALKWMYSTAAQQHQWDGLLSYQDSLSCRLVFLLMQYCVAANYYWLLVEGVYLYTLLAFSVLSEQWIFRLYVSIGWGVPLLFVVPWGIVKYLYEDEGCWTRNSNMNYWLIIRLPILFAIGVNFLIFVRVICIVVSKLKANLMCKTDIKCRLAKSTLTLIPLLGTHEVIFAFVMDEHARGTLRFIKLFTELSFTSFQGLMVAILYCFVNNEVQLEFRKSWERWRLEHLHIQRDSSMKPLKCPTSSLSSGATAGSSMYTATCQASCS
row,SMILES,activation
1,NC(=S)c1ccc[n+]([C@@H]2O[C@@H](COP(=O)([O-])OP(=O)(O)OC[C@H]3O[C@@H](n4cnc5c(N)ncnc54)[C@H](OP(=O)(O)O)[C@@H]3O)C(O)C2O)c1 (stereo partly drawn),1.45%
2,CCCn1c(=O)c2[nH]c(-c3ccc(OCC(=O)NCCN)cc3)nc2n(CCC)c1=O,-1.25%
3,CN=c1nc(-c2ccccc2)n(-c2ccccc2)s1,-1.11%
4,CNC(=O)[C@H]1O[C@@H](n2cnc3c(NCc4ccc(N)cc4)ncnc32)[C@H](O)[C@@H]1O,8.68%
5,C=CC(C)=C[C@@]1(C)SC(=O)C(C)=C1O,-1.55%
6,Clc1ccc(N2CCN(Cc3cc4ccccn4n3)CC2)cc1,5.33%
7,N#C/C(=C\c1ccc(O)c(O)c1)C(=O)NCc1ccccc1,-1.33%
8,OC[C@H]1O[C@@H](n2cnc3c(NC4CCCCC4)ncnc32)[C@H](O)[C@@H]1O,18.6%
9,O=C1NC(=O)/C(=C/c2ccc3nccnc3c2)S1,-1.51%
10,NCCCCC(=O)O,-1.36%
11,COc1ccccc1N1CCN(CCN(C(=O)c2ccc(I)cc2)c2ccccn2)CC1,3.8%
12,NCC1OC(O[C@H]2[C@H](O)[C@@H](OC3C(O)C(N)CC(N)C3OC3OC(CO)C(O)C(O)C3N)O[C@@H]2CO)C(N)C(O)C1O (stereo partly drawn),-2.01%
13,O=C(O)c1cc([N+](=O)[O-])ccc1NCCCc1ccccc1,-1.58%
14,Nc1ncnc2c1ncn2[C@@H]1O[C@H](COP(=O)(O)CP(=O)(O)OP(=O)(O)O)[C@@H](O)[C@H]1O,-0.956%
15,NC(=O)C1=CN(C2OC(COP(=O)(O)OP(=O)(O)OC[C@H]3O[C@@H](n4cnc5c(N)ncnc54)[C@H](OP(=O)(O)O)[C@@H]3O)C(O)C2O)C=CC1 (stereo partly drawn),5.3%
16,CCCCC#Cc1nc(NC)c2ncn([C@@H]3O[C@H](CO)[C@@H](O)[C@H]3O)c2n1,14.3%

# Tested on: not listed separately
# Test: qHTS of Nrf2 Activators: LOPAC Validation (AID 624149)
# Details: Nrf2/ARE reporter cell assay; series mostly up to 46.1 µM; activation: at the top concentration
# Procedure, shortened: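 Luciferase signal from ARE activation, read with Steady-Glo after 30 min at room temperature. Compounds were pin-transferred onto AREc32_Fluc cells (1000/well, OPTI-MEM/5% FBS, seeded overnight) and left 24 hr at 37 deg C.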
row,SMILES,activation
1,Cc1ccc(O)c(N=Nc2ccccc2)n1,10.4%
2,CN1C2CCC1CC(OC(=O)C(O)c1ccccc1)C2 (stereo not drawn),-1.9%
3,CC(=O)SCC[N+](C)(C)C,-1.32%
4,COc1cc2nc(N3CCN(C(=O)OCc4ccccc4)C(C(=O)NC(C)(C)C)C3)nc(N)c2cc1OC (stereo not drawn),-1.61%
5,CC1(C)CCC=[N+]1[O-],-2.1%
6,CO/S(=N\S(=O)(=O)c1ccc(Cl)cc1)c1ccc([N+](=O)[O-])cc1 (stereo not drawn),-1.97%
7,O=P(O)(O)C(Cl)(Cl)P(=O)(O)O,-1.97%
8,CCCCCCCCc1ccc(-c2ccc(C(=O)O)cc2)cc1,-2.36%
9,C#CCN1C(C)=C(C(=O)OC)C(c2cccc([N+](=O)[O-])c2)C(C(=O)OCC)=C1C (stereo not drawn),6.85%
10,COc1cc(C(O)CO)ccc1OS(=O)(=O)O (stereo not drawn),-1.52%
11,CC(C)Cc1ccc([C@H](C)C(=O)O)cc1,-2.31%
12,Cc1nc2sccn2c(=O)c1CCN1CCC(=C(c2ccccc2)c2ccc(F)cc2)CC1,-2.27%
13,O=c1[nH]c2cc(Cl)c(Cl)cc2[nH]c1=O,-1.35%
14,CC1CN(S(=O)(=O)c2cccc3cnccc23)CCN1 (stereo not drawn),-1.73%
15,COc1ccc(NC(=O)/C=C/c2ccc(Cl)cc2)cc1,-1.65%
16,C[C@@H](NC(=O)/C(C#N)=C/c1ccc(O)c(O)c1)c1ccccc1,10.6%
17,CCCN(CC1CC1)c1nc(C)nc(Nc2c(Cl)cc(Cl)cc2Cl)c1Cl,-1.79%
18,Cc1cc(NC2CCCCC2)nc(-n2nc(C)cc2C)n1,-1.95%
19,NCCSSCCN,-1.06%

row,SMILES,activation
1,CC(C)(C=O)Cc1cc(C(C)(C)C)c(O)c(C(C)(C)C)c1,0.977%
2,CCc1c(C(=O)NCCc2ccc(N3CCCCC3)cc2)[nH]c2ccc(Cl)cc12,-2.54%
3,NC(=S)c1ccc[n+]([C@@H]2O[C@@H](COP(=O)([O-])OP(=O)(O)OC[C@H]3O[C@@H](n4cnc5c(N)ncnc54)[C@H](OP(=O)(O)O)[C@@H]3O)C(O)C2O)c1 (stereo partly drawn),1.03%
4,CCCn1c(=O)c2[nH]c(-c3ccc(OCC(=O)NCCN)cc3)nc2n(CCC)c1=O,0.757%
5,CN=c1nc(-c2ccccc2)n(-c2ccccc2)s1,6.22%
6,CNC(=O)[C@H]1O[C@@H](n2cnc3c(NCc4ccc(N)cc4)ncnc32)[C@H](O)[C@@H]1O,0.605%
7,C=CC(C)=C[C@@]1(C)SC(=O)C(C)=C1O,-2.5%
8,Clc1ccc(N2CCN(Cc3cc4ccccn4n3)CC2)cc1,-1.98%
9,N#C/C(=C\c1ccc(O)c(O)c1)C(=O)NCc1ccccc1,6.6%
10,OC[C@H]1O[C@@H](n2cnc3c(NC4CCCCC4)ncnc32)[C@H](O)[C@@H]1O,-1.5%
11,O=C1NC(=O)/C(=C/c2ccc3nccnc3c2)S1,1.32%
12,NCCCCC(=O)O,1.41%
13,COc1ccccc1N1CCN(CCN(C(=O)c2ccc(I)cc2)c2ccccn2)CC1,-1.11%
14,NCC1OC(O[C@H]2[C@H](O)[C@@H](OC3C(O)C(N)CC(N)C3OC3OC(CO)C(O)C(O)C3N)O[C@@H]2CO)C(N)C(O)C1O (stereo partly drawn),-1.88%
15,O=C(O)c1cc([N+](=O)[O-])ccc1NCCCc1ccccc1,1.98%
16,Nc1ncnc2c1ncn2[C@@H]1O[C@H](COP(=O)(O)CP(=O)(O)OP(=O)(O)O)[C@@H](O)[C@H]1O,-2%
17,NC(=O)C1=CN(C2OC(COP(=O)(O)OP(=O)(O)OC[C@H]3O[C@@H](n4cnc5c(N)ncnc54)[C@H](OP(=O)(O)O)[C@@H]3O)C(O)C2O)C=CC1 (stereo partly drawn),-1.71%
18,CCCCC#Cc1nc(NC)c2ncn([C@@H]3O[C@H](CO)[C@@H](O)[C@H]3O)c2n1,-2.14%
